Consider six molecules from PubChem BioAssay.

One assay has as its target Albumin (Bos taurus) (UniProt P02769). Briefly: bovine serum albumin binders on microarray, profiling panel, artefact control for SMM control protein annotation, biochemical, small-molecule microarray, Alexa647 label, 635/667 nm fluorescence (AID 1118).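 Also: score merges 667 nm emission intensity and signal-to-noise per printed compound spot.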 The settings on record: BSA-A647 binding, fluorescence 635 nm, higher = more signal.
The nature of assay [1]: small-molecule microarray binders of probe aXIP, primary screen, biochemical, NeuroSMM set, 635/667 nm fluorescence (AID 1119).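 Also: probe is the protein aXip251-270 applied at 1 µg/mL to compound-printed slides; binding of probe to printed compounds measured as 667 nm fluorescence plus signal to noise.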 The settings on record: higher = more signal, called active from +8 up or from −8 down.
Assay [2] is described as follows: small-molecule binders of probe aNOTCH3, primary screen, biochemical, small-molecule microarray, 635/667 nm fluorescence (AID 1120).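 Also: probe is a biotin-tagged antibody raised against NOTCH3 rather than NOTCH3 protein; score merges spot fluorescence near 667 nm with spot signal to noise.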 The settings on record: higher = more signal.
Assay [3] can be described thus: small-molecule binders of probe aNOTCH2, primary screen, biochemical, small-molecule microarray, 635/667 nm fluorescence (AID 1121).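 Also: score merges feature fluorescence read at 667 nm with its signal to noise.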 The settings on record: higher = more signal.
For assay [4], the target named is Carbonic anhydrase 2 (Homo sapiens) (UniProt P00918). Briefly: CAII small-molecule binders, profiling panel, biochemical, small-molecule microarray, Alexa647-labelled CAII (AID 1122). The settings on record: CAII-A647 binding fluorescence, higher = more signal.
The nature of assay [5]: COS7 lysate on small-molecule microarray, probe aHis, 635 nm (AID 1123).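 Also: z-score combines 667nm fluorescence intensity with signal-to-noise per printed compound spot.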 The settings on record: COS7 cell lysate, fluorescence, higher = more signal.
A short description of assay [6]: compound binding in COS7 lysate, probe aLAP1, primary screen, cell lysate, small-molecule microarray (AID 1124).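 Also: lysate comes from COS7 cells expressing LAP1 and is applied at 0.3 µg/mL; score merges spot fluorescence near 667 nm with signal-to-noise over triplicate slides.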 The settings on record: probe aLAP1, fluorescence, higher = more signal.
The test system of a further assay is Sam68 (KHDRBS1). Briefly: Sam68 small-molecule binders, primary screen, biochemical, small-molecule microarray, 635 nm fluorescence (AID 1125).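 Also: score merges 667 nm channel intensity with signal to noise over triplicate slides.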 The settings on record: small-molecule microarray binding, higher = more signal.
Assay [7] deals with Chordin-like protein 2 (CHRDL2). Briefly: CHRDL2 small-molecule binders, primary screen, biochemical, small-molecule microarray, 635 nm fluorescence (AID 1126).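 Also: printed compound slides probed with Chrdl2 protein at 4 µg/mL for 1 h at 4 C; score merges 667 nm emission intensity with signal to noise over three replicate slides.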 The settings on record: small-molecule microarray binding, fluorescence 635 nm; higher = more signal.
In assay [8] the target is Concanavalin-A (Canavalia ensiformis) (UniProt P02866). Briefly: ConA small-molecule binders, primary screen, artefact control for SMM control protein annotation, biochemical, small-molecule microarray, Alexa647 label, 635 nm (AID 1127).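 Also: z combines 667 nm emission intensity with signal-to-noise across three replicate slides.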 The settings on record: ConA-A647 binding fluorescence, higher = more signal.
Assay [9] can be described thus: anti-His antibody binders, primary screen, artefact control for SMM control protein annotation, biochemical, small-molecule microarray, 635 nm fluorescence (AID 1128).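 Also: score merges feature fluorescence with signal-to-noise for each printed compound spot.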 The settings on record: anti-His Alexa647 antibody binding, higher = more signal.
For assay [10], the system named is Human papillomavirus type 1a E7 protein (residues 1-88). Briefly: HPV1a E7 small-molecule binders, primary screen, biochemical, small-molecule microarray, residues 1-88, 635 nm (AID 1129). The settings on record: small-molecule microarray binding, fluorescence 635 nm; higher = more signal.
Assay [11] deals with Focal adhesion kinase 1 (Homo sapiens) (UniProt Q05397). Briefly: small-molecule microarray binders of FAK, primary screen, biochemical, 635/667 nm fluorescence, BSA, DTT (AID 1130).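 Also: composite of spot emission at 667 nm and signal to noise over triplicate slides.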 The settings on record: PTK2 binding, 635 nm fluorescence, higher = more signal.
The test system of assay [12] is Fibrinogen (Alexa647-labelled). Briefly: fibrinogen binders on compound microarrays, profiling panel, artefact control for SMM control-protein annotation, biochemical, small-molecule microarray, 635/667 nm fluorescence (AID 1131).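 Also: z-score merges 667 nm fluorescence with per-spot signal-to-noise over triplicate slides.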 The settings on record: fibrinogen-A647 binding fluorescence, higher = more signal.
Assay [13] addresses Follistatin (Homo sapiens) (UniProt P19883). Briefly: follistatin binders on small-molecule microarrays, primary screen, biochemical, small-molecule microarray, 635/667 nm fluorescence (AID 1132). The settings on record: FST binding, 635 nm fluorescence, higher = more signal.
In assay [14] the target is Fibroblast growth factor 2 (Homo sapiens) (UniProt P09038). Briefly: FGF2 binders on small-molecule microarrays, primary screen, biochemical, small-molecule microarray, 635/667 nm fluorescence (AID 1133). The settings on record: small-molecule microarray binding, FGF2, fluorescence 635/667; higher = more signal.
The nature of assay [15]: mitochondrial membrane potential change in A549 cells, profiling panel, cell-based, JC-1 fluorescence, basal, 24 h, 100 nL (AID 1138).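 Also: A549 lung adenocarcinoma cells under basal conditions with no added stimulus; test concentration not given here.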 The settings on record: higher = more signal.
Another assay relates to Lefty1. Briefly: Lefty1 binders on small-molecule microarrays, primary screen, biochemical, small-molecule microarray, 635/667 nm fluorescence (AID 1139). The settings on record: small-molecule microarray binding, fluorescence 635/667; higher = more signal.
Assay [16] relates to wheat germ agglutinin (Triticum aestivum), Alexa647-labelled. Briefly: wheat germ agglutinin binders on compound microarrays, profiling panel, artefact control for SMM control-protein annotation, biochemical, small-molecule microarray, 635/667 nm fluorescence (AID 1140).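 Also: score merges 667 nm feature emission with signal to noise over triplicate slides.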 The settings on record: WGA-A647 binding, 635 nm fluorescence, higher = more signal.
The target of assay [17] is Luciferin 4-monooxygenase (Photinus pyralis) (UniProt P08659). Briefly: firefly luciferase enzyme inhibitors, primary screen, biochemical, luminescence, purified enzyme, 2006 set (AID 1141).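 Also: cell-free assay with purified firefly luciferase at 100 ng per well in PBS; test concentration not given here.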 The settings on record: SteadyGlo luminescence, 30 min, higher = more signal, called active from +8 up or from −8 down.

Calls of active or inactive are those of the source.

Chain of Luciferin 4-monooxygenase (Photinus pyralis) (P08659 whole entry, looked up): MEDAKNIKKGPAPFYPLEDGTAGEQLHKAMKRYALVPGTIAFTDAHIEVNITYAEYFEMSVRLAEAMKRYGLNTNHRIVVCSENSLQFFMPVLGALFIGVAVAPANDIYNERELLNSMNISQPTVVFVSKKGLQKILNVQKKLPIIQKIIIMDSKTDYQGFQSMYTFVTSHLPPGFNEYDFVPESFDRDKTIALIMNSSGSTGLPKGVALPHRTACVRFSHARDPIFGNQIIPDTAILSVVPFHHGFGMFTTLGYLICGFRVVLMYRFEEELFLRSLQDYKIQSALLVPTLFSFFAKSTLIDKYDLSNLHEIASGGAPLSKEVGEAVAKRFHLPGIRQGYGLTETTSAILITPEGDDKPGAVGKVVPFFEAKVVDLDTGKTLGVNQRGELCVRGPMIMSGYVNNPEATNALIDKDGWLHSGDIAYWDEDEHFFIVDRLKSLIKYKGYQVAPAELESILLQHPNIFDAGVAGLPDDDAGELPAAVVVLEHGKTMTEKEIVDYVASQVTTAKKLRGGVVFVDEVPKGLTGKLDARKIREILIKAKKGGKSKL
Chain of Fibroblast growth factor 2 (Homo sapiens) (P09038 whole entry, looked up): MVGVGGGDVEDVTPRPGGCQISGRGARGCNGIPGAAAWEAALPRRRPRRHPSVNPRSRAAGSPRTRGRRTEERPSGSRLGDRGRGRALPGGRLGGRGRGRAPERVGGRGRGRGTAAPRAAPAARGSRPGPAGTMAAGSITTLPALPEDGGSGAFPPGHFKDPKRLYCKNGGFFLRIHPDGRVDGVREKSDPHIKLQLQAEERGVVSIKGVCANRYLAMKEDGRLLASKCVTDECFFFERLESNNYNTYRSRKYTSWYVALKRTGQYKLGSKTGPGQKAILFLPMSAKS
Chain of Concanavalin-A (Canavalia ensiformis) (P02866 whole entry, looked up): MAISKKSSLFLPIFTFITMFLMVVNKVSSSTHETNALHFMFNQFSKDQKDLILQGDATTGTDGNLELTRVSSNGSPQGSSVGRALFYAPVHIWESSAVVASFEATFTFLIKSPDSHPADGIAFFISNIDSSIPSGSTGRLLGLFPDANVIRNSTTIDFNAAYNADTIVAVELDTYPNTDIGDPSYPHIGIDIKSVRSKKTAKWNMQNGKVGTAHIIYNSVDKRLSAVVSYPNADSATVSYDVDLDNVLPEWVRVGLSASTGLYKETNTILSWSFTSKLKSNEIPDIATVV
Chain of Albumin (Bos taurus) (P02769 whole entry, looked up): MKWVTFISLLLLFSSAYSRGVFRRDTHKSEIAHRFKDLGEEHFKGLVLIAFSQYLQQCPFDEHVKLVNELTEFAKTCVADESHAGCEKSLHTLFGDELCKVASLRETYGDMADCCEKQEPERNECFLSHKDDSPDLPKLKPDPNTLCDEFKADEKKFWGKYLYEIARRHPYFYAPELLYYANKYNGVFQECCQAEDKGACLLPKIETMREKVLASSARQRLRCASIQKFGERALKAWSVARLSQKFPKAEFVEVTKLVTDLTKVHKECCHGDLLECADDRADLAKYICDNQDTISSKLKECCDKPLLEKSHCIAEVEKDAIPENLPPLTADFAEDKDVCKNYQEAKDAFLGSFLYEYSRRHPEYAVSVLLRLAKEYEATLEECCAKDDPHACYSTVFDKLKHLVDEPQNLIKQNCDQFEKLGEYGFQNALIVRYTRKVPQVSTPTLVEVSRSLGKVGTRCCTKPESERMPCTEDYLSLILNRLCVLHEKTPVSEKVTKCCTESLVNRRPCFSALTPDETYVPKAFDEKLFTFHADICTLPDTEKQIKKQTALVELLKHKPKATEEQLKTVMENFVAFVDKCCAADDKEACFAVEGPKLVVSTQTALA
Chain of Follistatin (Homo sapiens) (P19883 whole entry, looked up): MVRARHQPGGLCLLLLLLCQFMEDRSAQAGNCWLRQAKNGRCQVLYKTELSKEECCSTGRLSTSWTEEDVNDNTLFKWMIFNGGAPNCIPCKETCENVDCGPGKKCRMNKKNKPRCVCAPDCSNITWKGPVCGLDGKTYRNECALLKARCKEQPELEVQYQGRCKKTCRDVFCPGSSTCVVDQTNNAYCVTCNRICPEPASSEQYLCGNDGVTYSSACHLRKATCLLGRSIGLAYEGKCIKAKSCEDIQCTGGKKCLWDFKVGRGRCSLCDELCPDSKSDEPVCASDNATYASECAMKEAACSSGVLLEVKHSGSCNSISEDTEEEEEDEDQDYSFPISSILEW
Chain of Focal adhesion kinase 1 (Homo sapiens) (Q05397 whole entry, looked up): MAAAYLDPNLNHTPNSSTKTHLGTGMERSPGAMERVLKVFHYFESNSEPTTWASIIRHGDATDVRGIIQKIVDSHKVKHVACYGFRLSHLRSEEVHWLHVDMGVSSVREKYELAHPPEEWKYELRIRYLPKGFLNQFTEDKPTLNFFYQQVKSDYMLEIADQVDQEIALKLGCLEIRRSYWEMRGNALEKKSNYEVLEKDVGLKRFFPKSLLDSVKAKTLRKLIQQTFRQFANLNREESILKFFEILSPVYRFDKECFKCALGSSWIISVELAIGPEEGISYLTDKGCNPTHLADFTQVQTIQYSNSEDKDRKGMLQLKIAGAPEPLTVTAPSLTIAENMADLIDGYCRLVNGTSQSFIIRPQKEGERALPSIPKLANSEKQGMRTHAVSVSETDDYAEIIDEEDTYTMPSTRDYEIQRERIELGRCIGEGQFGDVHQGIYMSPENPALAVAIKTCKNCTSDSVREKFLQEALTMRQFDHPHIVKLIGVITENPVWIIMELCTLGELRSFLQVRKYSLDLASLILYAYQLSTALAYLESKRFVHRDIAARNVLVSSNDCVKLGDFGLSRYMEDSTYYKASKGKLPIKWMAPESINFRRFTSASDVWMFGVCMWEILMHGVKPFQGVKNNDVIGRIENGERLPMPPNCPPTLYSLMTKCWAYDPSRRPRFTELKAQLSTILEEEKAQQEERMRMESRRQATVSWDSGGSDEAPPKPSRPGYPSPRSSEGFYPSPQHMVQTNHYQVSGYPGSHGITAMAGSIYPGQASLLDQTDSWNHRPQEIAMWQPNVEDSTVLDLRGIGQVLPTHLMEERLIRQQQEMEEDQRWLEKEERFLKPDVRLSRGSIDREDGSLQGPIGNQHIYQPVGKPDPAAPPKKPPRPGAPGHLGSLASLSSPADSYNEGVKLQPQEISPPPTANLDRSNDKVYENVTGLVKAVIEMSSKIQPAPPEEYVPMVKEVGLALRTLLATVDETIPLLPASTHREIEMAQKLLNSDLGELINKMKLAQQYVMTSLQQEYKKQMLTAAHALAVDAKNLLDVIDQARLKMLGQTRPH

As to `O=C1C2C=CC(C(O)C=Cc3ccc([N+](=O)[O-])cc3)N(Nc3ccccc3F)C2C(=O)N1c1ccccc1` (stereo not given), the composite z-score with Albumin (Bos taurus) is 0.868; in assay [2] it was 0.127; in assay [3], -0.147; in [4], 0.651; in assay [5] it was 2.31; in assay [6], 0.885. In addition, the composite z-score in the assay on Sam68 (KHDRBS1) is 1.3; in assay [7] it was 0.0612; in [8] it was 1.15; in assay [9], 1.41; in assay [10] it was 1.23; in assay [11] it was 0.545. Besides, the composite z-score in [12] amounted to 0.995; in [13], 1.11; in assay [14], 0.211; in the assay on Lefty1 it was 0.522; in assay [16], 1. For the same molecule, the composite Z-score in assay [1] is 0.139 (inactive). Also, the z-score is -0.607 in [15] and -0.252 (inactive) in assay [17].

For `C=CCNC(=O)[C@@H]1[C@H]2C(=O)O[C@H](c3ccccc3)[C@H](c3ccccc3)N2[C@H](c2ccc(OCCO)cc2)[C@@]12C(=O)N(C(=O)OCCOC)c1ccc(C#CCNC(N)=O)cc12`, the composite z-score with Albumin (Bos taurus) was -0.178; in assay [2] it was 0.163; in assay [3] it was -0.0632; in [4], 0.513; in assay [5], 1.02; in [6] it was 0.662. Besides, the composite z-score in the assay on Sam68 (KHDRBS1) was 1.3; in assay [7], 0.305; in [8], 1.1; in assay [9], 1.26; in assay [10] it was 1.17; in assay [11] it was 0.613. Further, the composite z-score in [12] came to 0.82; in assay [13], 1.38; in assay [14], 1.34; in the assay with Lefty1, 0.947; in [16] it was 0.94. The composite Z-score in assay [1] was 0.0253 (inactive). For the same molecule, the z-score is -0.746 in assay [15] and -0.94 (inactive) in [17].

Regarding `COc1ccccc1CN1C(=O)c2ccccc2[C@@]2(Cc3ccccc3N(CCCN(C)C)C2=O)[C@@H]1c1ccc(CO)cc1`, the composite z-score in the assay with Albumin (Bos taurus) is -0.909; in [2], -0.0797; in assay [3] it was 0.0687; in assay [4], -0.271; in assay [5] it was 0.5; in [6], -0.0231. Also, the composite z-score was -0.204 in the assay with Sam68 (KHDRBS1); 1.27 in [7]; 0.417 in [8]; 0.583 in assay [9]; -0.984 in assay [10]; -0.0228 in [11]. Besides, the composite z-score in [12] is 0.253; in assay [13], 1.2; in assay [14], 0.459; in the assay with Lefty1 it was 0.647; in assay [16], -0.331. In addition, in [1], the composite Z-score was 0.027 (inactive). Further, the z-score in assay [15] was -0.202; in [17], -0.278 (inactive).

Turning to `CC(=O)NCCCC[C@@H]1NC(=O)[C@H]2C[C@@H](C(=O)NCCCCCNC(=O)CS)[C@@H](c3ccc(O)cc3)N2C1=O`, the composite z-score is -0.16 with Albumin (Bos taurus); -0.136 in [2]; -0.133 in [3]; 0.704 in assay [4]; 1.07 in assay [5]; -0.269 in assay [6]. Also, the composite z-score was 0.338 in the assay on Sam68 (KHDRBS1); -0.105 in assay [7]; 0.509 in assay [8]; 2.12 in [9]; -0.15 in [10]; 0.167 in [11]. Further, the composite z-score in assay [12] was -0.355; in assay [13], 0.769; in assay [14], 0.424; in the assay with Lefty1, -0.272; in assay [16] it was -0.0796. Besides, the composite Z-score in [1] was -0.249 (inactive). The z-score in assay [15] is 0.139; in assay [17], -2.56 (inactive).

As for `COC(=O)C(CC#Cc1ccc2c(c1)[C@]1(C(=O)N2)[C@H](c2ccccc2OCCO)N2[C@H](c3ccccc3)[C@H](c3ccccc3)OC(=O)[C@H]2[C@@H]1C(N)=O)C(=O)OC`, the composite z-score with Albumin (Bos taurus) was 0.468; in assay [2], 0.631; in assay [3] it was 0.25; in [4] it was 0.672; in assay [5] it was 2.09; in assay [6], 0.493. Moreover, the composite z-score was 0.519 with Sam68 (KHDRBS1); 0.0031 in [7]; 0.736 in [8]; 1.6 in assay [9]; 1.22 in assay [10]; 0.473 in assay [11]. Also, the composite z-score in [12] is 0.711; in assay [13], 0.619; in assay [14], 0.168; in the assay with Lefty1, -0.0878; in assay [16], 1.15. For the same molecule, the composite Z-score in assay [1] is 0.389 (inactive). Also, the z-score in assay [15] is -0.153; in [17], -0.821 (inactive).

As for `C=CCN1C(=O)[C@]2(Cc3ccccc3)N=C(c3ccc(OCCCO)cc3)O[C@@H]2c2ccccc21`, the composite z-score with Albumin (Bos taurus) is -0.591; in assay [2], 0.143; in [3], -0.0029; in assay [4] it was 0.414; in assay [5], 2.79; in [6], -0.0869. The composite z-score with Sam68 (KHDRBS1) came to 1.3; in [7], 0.997; in assay [8], 0.911; in assay [9], 3.16; in assay [10] it was 1.2; in assay [11] it was 0.145. The composite z-score in assay [12] was found to be 0.548; in assay [13], 1.37; in [14], 1.56; with Lefty1, 0.816; in assay [16], 0.663. Moreover, the composite Z-score in assay [1] is -0.452 (inactive). The z-score in assay [15] was 1.59; in assay [17] it was -6.95 (inactive).
